Measurements as given in the supplement of paper PMC9399229.
“And” between values parts separate entries of the source, which are not always exact repeats. Equal entries are not always repeated. Structures can show the parent of a compound that is named as a salt. In all, about 1,900 compounds were measured (“relative cell viability (CellTiter-Glo), compound plus cabozantinib, relative to the cabozantinib arm (arm median 1.05; reference not stated)”: median about 1.1, lowest 2% from about 0.15 on). This excerpt belongs to a sample that is enriched for the lowest values.

These compounds were tested on Hep3B (assay: relative cell viability (CellTiter-Glo), compound plus cabozantinib, relative to the cabozantinib arm (arm median 1.05; reference not stated) (fraction); higher = more viable cells (less growth inhibition)). Details: cabozantinib 2 µM; 4 days.

| SMILES | relative cell viability |
| --- | --- |
| O=C(NC[C@H](O)CN1CCc2ccccc2C1)c1cc(NC2COC2)ncn1 | 1.13 |
| OC[C@H]1OC(O)[C@H](O)[C@@H](O)[C@@H]1O (some centres not stated) [Dextrose] | 1.01 |
| Cc1nc(Nc2n[nH]c3c2CN(C(=O)N[C@H](CN(C)C)c2ccccc2)C3(C)C)c2sccc2n1 | 0.149 |
| CC(C)CC(=O)Nc1n[nH]c2c1CN(C(=O)C1CCN(C)CC1)C2(C)C | 0.431 |
| CC1CC(OC(=O)C(O)c2ccccc2)CC(C)(C)C1 (configuration not stated) [Cyclandelate] | 1.07 |
| O=C(NC1CCOCC1)c1ccc(-c2cc(-c3c[nH]nc3-c3ccccn3)ccn2)cc1 | 1.12 |
| NC(=O)Nc1cc(-c2cccc(F)c2)sc1C(=O)N[C@H]1CCCNC1 | 0.162 |
| O=C(NC1CCNCC1)c1n[nH]cc1NC(=O)c1c(Cl)cccc1Cl | 0.158 and 0.144 |
| C#C[C@]1(OC(C)=O)CC[C@H]2[C@@H]3CCC4=C[C@@H](OC(C)=O)CC[C@@H]4[C@H]3CC[C@@]21C [Ethynodiol diacetate] | 1.12 |
| N#Cc1c(Oc2ccc(F)c(NC(=O)Cc3cccc(C(F)(F)F)c3)c2)ccc2nc(NC(=O)C3CC3)sc12 | 0.227 |
| CCNC(=O)c1noc(-c2cc(Cl)c(O)cc2O)c1-c1ccc(OC)cc1 | 0.183 |
| CN(C)Cc1ccc(S(=O)(=O)n2ccc(/C=C/C(=O)NO)c2)cc1 [Resminostat] | 0.59 |
| CCCCc1nc2cc(/C=C/C(=O)NO)ccc2n1CCN(CC)CC [Pracinostat (SB939)] | 0.147 |
| COc1ccc(C(=O)CC(=O)c2ccc(C(C)(C)C)cc2)cc1 [Avobenzone] | 1.1 |
| Cc1cc(C(=O)NOCCO)c(Nc2ccc(I)cc2F)n(C)c1=O | 0.141 |
| O=C(NC[C@H](O)CO)c1ccncc1Nc1ccc(I)cc1F | 0.201 |
| Cn1cnc2c(F)c(Nc3ccc(Br)cc3F)c(C(=O)NOCCO)cc21 | 0.634 |
| O=C(NOCC(O)CO)c1cc(Br)c(F)c(F)c1Nc1ccc(I)cc1F (configuration not stated) | 0.87 |
| O=C(NOCCO)c1ccc2cncn2c1Nc1ccc(I)cc1F | 0.133 |
| O=C(NOC[C@H](O)CO)c1ccc(F)c(F)c1Nc1ccc(I)cc1F | 0.183 |
| Cc1nc2c([nH]1)-c1ccccc1N(C(=O)c1ccc(NC(=O)c3ccccc3-c3ccccc3)cc1)CC2 [Conivaptan HCl] | 0.972 |
| CNC(=O)c1ccccc1Sc1ccc2c(/C=C/c3ccccn3)n[nH]c2c1 [Axitinib] | 0.715 |
| COCC[n+]1c2c(n(Cc3cnccn3)c1C)C(=O)c1ccccc1C2=O [YM155 (Sepantronium Bromide)] | 0.129 |
| O=C(c1cncc(Br)c1)N1CCC(N2CCCC2)CC1 | 1.16 |
| COc1cc2c(cc1O)CC[C@@H]1[C@@H]2CC[C@]2(C)[C@@H](O)CC[C@@H]12 [2-Methoxyestradiol (2-MeOE2)] | 1.06 |
| CCCCCCCCCCCCCCCCO [1-Hexadecanol] | 1.14 |

| SMILES | relative cell viability |
| --- | --- |
| C[C@@H](Nc1cc(F)cc(F)c1)c1cc(C(=O)N(C)C)cc2c(=O)cc(N3CCOCC3)oc12 | 0.998 |
| CCN(CC)CCNC(=O)c1ccc(N)cc1 [Procainamide HCl] | 0.947 |
| COc1ccc(Cn2ccc3ccc(C(=O)NO)cc32)cc1 | 0.91 |
| CCN(CC)Cc1ccc2cc(COC(=O)Nc3ccc(C(=O)NO)cc3)ccc2c1 [Givinostat (ITF2357)] | 0.109 |
| CN(C)C(=S)NN=C(c1ccccn1)c1ccccn1 | 0.15 |
| COc1cc(NC(=O)c2ccccn2)ccc1Cl | 1.05 |
| CCOC(=O)[C@H](CCc1ccccc1)N[C@@H](C)C(=O)N1CCC[C@H]1C(=O)O [Enalapril Maleate] | 1.15 |
| CC#CC(=O)N1CC[C@@H](n2c(=O)n(-c3ccc(Oc4ccccc4)cc3)c3c(N)ncnc32)C1 | 1.07 |
| COC(=O)CC[C@H](NC(=O)[C@H](CC(=O)OC)NC(=O)OCc1ccccc1)C(=O)N[C@H](C(=O)N[C@@H](CC(=O)OC)C(=O)CF)C(C)C | 1.09 |
| CCCCC(=O)N(Cc1ccc(-c2ccccc2-c2nnn[nH]2)cc1)[C@H](C(=O)O)C(C)C [Valsartan] | 1.2 |
| COc1ccc(-c2nc(N3CCOCC3)c3sc(CN(C)c4ncc(C(=O)NO)cn4)cc3n2)cn1 | 0.181 |
| Cn1cnc2c(F)c(Nc3ccc(Br)cc3Cl)c(C(=O)NOCCO)cc21 [Selumetinib (AZD6244)] | 0.616 |
| COc1cc(N2CCC(N3CCN(C)CC3)CC2)ccc1Nc1ncnc(Nc2ccccc2S(=O)(=O)C(C)C)n1 | 1.09 |
| Cc1cc(Nc2ncc(Cl)c(Nc3ccccc3S(=O)(=O)C(C)C)n2)c(OC(C)C)cc1C1CCNCC1 | 0.122 |
| NC(=S)N/N=C/c1ncccc1N [Triapine] | 1.02 |
| CC(=O)Nc1nc2c(Oc3cc(-c4ccc(C(F)(F)F)cc4)ncn3)cccc2s1 | 1.04 |
| CN[C@H]1CN(c2ccc3c(=O)c(C(=O)O)cn(-c4nccs4)c3n2)C[C@@H]1OC [Voreloxin (SNS-595)] | 0.968 |
| CC/C(=C(\c1ccc(O)cc1)c1ccc(OCCNC)cc1)c1ccccc1 [Endoxifen HCl] | 1.15 |
| Oc1cc(O)c(Cl)cn1 [Gimeracil] | 1 |
| CNC(CC(=O)O)C(=O)O [NMDA (N-Methyl-D-aspartic acid)] | 1.15 |
| CO[C@H]1/C=C/O[C@@]2(C)Oc3c(C)c(O)c4c(O)c(c5c(nc6cc(C)ccn65)c4c3C2=O)NC(=O)/C(C)=C\C=C\[C@H](C)[C@H](O)[C@@H](C)[C@@H](O)[C@@H](C)[C@H](OC(C)=O)[C@@H]1C [Rifaximin] | 0.91 |
| C=CCc1cc(OC)c(O)c(C(=O)NCCO)c1 [Alibendol] | 0.982 |
| CC1(C)CC[C@]2(C(=O)O)CC[C@]3(C)C(=CC[C@@H]4[C@@]5(C)CC[C@H](O)C(C)(C)[C@@H]5CC[C@]43C)[C@@H]2C1 [Oleanolic Acid] | 1.14 |
| C=C1C(=O)[C@]23[C@H](O)[C@H]1CC[C@H]2[C@@]12CO[C@]3(O)[C@@H](O)[C@@H]1C(C)(C)CC[C@@H]2O [Oridonin] | 1.11 |
| Cc1csc(-c2nnc(Nc3ccc(Oc4ncccc4-c4ccnc(N)n4)cc3)c3ccccc23)c1 | 1 |
| CCCNC(=O)Nc1ccc(Oc2ncnc3cc(OC)c(OC)cc23)cc1Cl | 1.14 |
